Screening results: PubChem, National Center for Advancing Translational Sciences (NCATS)
IL-1B inflam inh = inhibitors of inflammasome signaling (IL-1 beta secretion) | activity change, % at 57.5 µM | AID 743279 | THP-1 LPS/ATP IL-1B secretion, AlphaLISA, 16 h; hits give low values | 360,000 tested, 4.7% active; in the data active = activity change below about -50%; inconclusive = mostly about -30% to -49%; note: % is set by controls: 0 for no effect and ±100 for the full control effect
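Secreted IL-1B measured by AlphaLISA bead assay after 16 h compound exposure of THP-1 cells; compounds (final up to 57.5 uM) added 1 h before LPS (250 ng/mL) and ATP (1.25 mM) stimulation; lower signal means less secretion.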
TDP1 block = blocks human tyrosyl-DNA phosphodiesterase 1; Q9NUW8; recombinant TDP1, AlphaScreen DNA substrate cleavage; Potency, µM (titrated, usually from 130 µM), inactives show at the highest dose activity change, negative = inhibition, actives largely listed as inhibitors; 350,000 tested, 0.28% active; note: potency is the fitted concentration of half-maximal effect; % is set by controls: 0 for no effect and ±100 for the full control effect; nearly all actives have a fitted effect of over 40% in size
Target sequence (Q9NUW8 whole entry, looked up): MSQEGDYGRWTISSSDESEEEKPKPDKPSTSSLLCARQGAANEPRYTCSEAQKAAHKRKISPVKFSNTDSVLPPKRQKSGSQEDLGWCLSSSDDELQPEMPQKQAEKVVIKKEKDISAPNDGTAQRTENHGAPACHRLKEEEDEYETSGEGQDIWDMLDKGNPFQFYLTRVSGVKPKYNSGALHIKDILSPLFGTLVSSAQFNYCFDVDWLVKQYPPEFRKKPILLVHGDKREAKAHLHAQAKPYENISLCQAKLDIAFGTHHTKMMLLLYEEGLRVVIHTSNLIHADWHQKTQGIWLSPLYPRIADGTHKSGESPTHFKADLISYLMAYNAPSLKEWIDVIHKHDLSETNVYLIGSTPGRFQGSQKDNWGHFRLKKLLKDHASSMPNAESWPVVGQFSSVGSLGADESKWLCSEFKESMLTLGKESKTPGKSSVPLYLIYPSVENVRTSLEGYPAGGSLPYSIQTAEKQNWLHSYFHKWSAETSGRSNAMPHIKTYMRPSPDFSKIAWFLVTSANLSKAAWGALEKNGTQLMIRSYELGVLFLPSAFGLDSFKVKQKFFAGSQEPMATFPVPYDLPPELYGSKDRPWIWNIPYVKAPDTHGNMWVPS
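Here, a 5' biotin and 3' phosphotyrosine-FITC DNA oligonucleotide reports Tdp1 activity: intact substrate bridges AlphaScreen beads, while cleavage leaves a 3' phosphate and drops signal. All incubations at room temperature.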
DT40 TDP1 CPT = DT40-hTDP1 cell growth loss with CPT. chicken DT40 Tdp1-/-;hTDP1 cells + 20 nM CPT, ATP luminescence, 48 h. Potency, µM (series often up to 46.2 µM), inactives show top-dose activity change, negative = growth inhibition, hits mostly inhibitors. 420,000 tested, 12% active. AID 686979; note: potency is the fitted concentration of half-maximal effect; % is set by controls: 0 for no effect and ±100 for the full control effect; nearly all actives have a fitted effect of over 55% in size
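Chicken DT40 Tdp1-/- cells complemented with human TDP1, 400 cells/well, exposed to compounds plus 20 nM camptothecin for at least 48 h at 37 C; viability read as ATP content by CellTiter-Glo luminescence.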
TGFb inhibitor = inhibitors of TGF-b signaling. 410,000 tested, 1.2% active. HepG2 CAGA-GFP TGF-b/SMAD3 reporter, GFP fluorescence, 18 h; TGF-beta stimulated, 500 pg/mL final. Potency, µM (doses to about 46.1 µM), for the others: at the highest dose activity, negative = inhibition, hits mostly inhibitors; note: potency is the fitted concentration of half-maximal effect; % is set by controls: 0 for no effect and ±100 for the full control effect; nearly all actives have a fitted effect of over 65% in size
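TGF-beta reporter screen: HEPG2 CAGA-GFP, 1% FBS, 500 pg/mL TGF-beta final, 18 h; per-cell GFP summed per well; curves fitted and categorized by class.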
HepG2 viability = kills HepG2 cells in TGF-b inhibitor counter-screen; 410,000 tested, 0.76% active; HepG2 CAGA-GFP viability, ATP luminescence, 18 h; Potency, µM (doses to about 46.1 µM), for inactives: at the top dose activity change, negative = cytotoxicity, hits mostly cytotoxic; note: potency is the fitted concentration of half-maximal effect
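CellTiter-Glo luminescence gave cytotoxicity after 18 hours at 37 degrees C. The cells were HepG2 CAGA-GFP in 1% FBS DMEM, stimulated with 500 pg/mL TGF-beta after compound addition. %Activity was normalised to no-cell wells (complete cell-killing) and DMSO (no toxicity), and curves were fitted and classified.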
TDP1 cell noCPT = qHTS for Inhibitors of human tyrosyl-DNA phosphodiesterase 1 (TDP1): qHTS in cells in absence of CPT | Potency, µM (top dose mostly 46.2 µM), for the others: at the highest dose activity change, negative = growth inhibition, usual class: inhibitors | AID 686978, 2013 | DT40 Tdp1-/- hTDP1 cells, no CPT, ATP luminescence, 48 h | 420,000 tested, 15% active; note: potency is the fitted concentration of half-maximal effect; % is set by controls: 0 for no effect and ±100 for the full control effect; nearly all actives have a fitted effect of over 55% in size
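Stably hTDP1-transfected Tdp1-null chicken DT40 cells were treated with library compounds minus camptothecin and grown for at least 48 hr at 37 °C, after which cellular ATP was quantified by luminescence.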
* marks the source's active call; other numbers are inactive results; ? = inconclusive; · = not tested or not shown; ! = repeats disagree; [ ] = dose if it differs, or a comment. Hits are enriched below; roughly 19% of the tested compounds scored in any of these assays. Unless noted, calls come from the whole dose curve; as a rule, active = well fitted curve in the direction sought with a large enough effect; inconclusive = small, poorly fitted or top-dose-only effect, or another doubt; inactive = no such curve, though single readings can be large; an effect the other way counts as inactive or inconclusive.

SMILES	IL-1B inflam inh	TDP1 block	DT40 TDP1 CPT	TGFb inhibitor	HepG2 viability	TDP1 cell noCPT
Cc1ccc(Cl)cc1NC(=O)c1oc2ccc(S(=O)(=O)N3CCCCC3)cc2c1C	·	2.6%	-13.9%	1.2%	-24.1%	-24.3%
Cc1csc2nc(COc3ccccc3NC(=O)c3ccccc3Cl)cc(=O)n12	·	1.3%	4.61µM*	3.3%	-1.1%	3.66µM*
N#CC1=C(N)C(C#N)(C#N)C(c2cccnc2)C2CN(C(=O)OCc3ccccc3)CC=C12 (centres undefined)	-20.8	4.7%	16.4µM*	?	-33.2%	?
CCOc1ccc(NC(=O)CN2CCN(CC(=O)Nc3ccccc3OCC)CC2)cc1	·	-2.7%	16.4µM*	-21.6%	6.0%	20.6µM*
CCOc1ccc(NC(=O)Nc2ccc3snnc3c2)cc1	·	5.1%	?	-3.1%	-26.5%	16.4µM*
Cc1ccc(-c2cc3c(nn2)-c2ccccc2C3=O)cc1	3.0	-0.6%	16.4µM*	?	-38.9%	23.1µM*
Cc1ccc(-c2csc3nnc(SCC(=O)Nc4nsc(-c5ccccc5)n4)n23)cc1	-23.5	1.0%	20.6µM*	-21.6%	-27.3%	23.1µM*
CCCCCCCN1C(N(C)C)=NC[C@@H]1Cc1ccccc1	?	-3.6%	11.6µM*	?	-25.0%	9.2µM*
O=C(NCC1COc2ccccc2O1)c1ccc(Br)s1 (centres undefined)	-71.8*	·	-5.9%	-1.1%	-14.8%	?
Cc1cccc(C)c1Nc1oc(-c2ccccc2)nc1-c1cccc2ccccc12	·	5.0%	·	·	·	·
CC(OC(=O)c1n[nH]c2ccccc12)C(=O)NC1CCCCC1C (centres undefined)	-7.4	0.8%	-8.8%	4.8%	-20.4%	?
CN(C(=O)c1cccc(NC(=O)Cc2cccc(NC(=O)C3CCCN(C(=O)c4ccccc4)C3)c2)c1)C1CC1 (centres undefined)	20.0	·	-11.8%	?	0.5%	?
c1ccc(C(c2ccccc2)N2CCC3(CCNCC3)CC2)cc1	·	·	5.8µM*	·	·	2.59µM*
O=C1C2C=CC=CC2=NC(=S)N1CCN1CCC(=C(c2ccc(F)cc2)c2ccc(F)cc2)CC1 (centres undefined)	·	18.0%[56.1 µM]	·	·	·	·
NC(=O)C1=C[C@H](c2ccc(C(F)(F)F)cc2)C[C@H](OCc2ccc(CO)cc2)O1	-2.7	-1.3%	-24.8%	9.8%	-1.6%	?
CCCc1ccc(NS(=O)(=O)c2c(C)oc(C)c2C(=O)OC)cc1	-8.1	·	?	1.5%	-7.9%	20.6µM*
Cc1ccc(NC(=O)COc2ccc(/C=N/NC(=O)CSCc3ccccc3)cc2)cc1	33.3	56.2µM*	?	-1.4%	-26.9%	?
COC(=O)c1cc(CSc2nc3ccccc3[nH]2)oc1C	29.2	7.9%	14.6µM*	-37.1%	-5.9%	23.1µM*
CC(C)C1Nc2ccc(C(=O)NCCCN3CCOCC3)cc2NC1=O (centres undefined)	8.1	1.6%	8.4%	13.7%	-1.5%	2.9%
Cc1ccc(N2CCN(c3ccc(NCc4nc5ccccc5n4C)cc3)CC2)cc1	5.9	7.9%	?	0.0%	-17.7%	16.4µM*
C/C(=N\NC(=O)c1cccc(F)c1)c1cccc(NC(=O)c2ccc(F)cc2)c1	-4.7	2.4%	-0.9%	-2.7%	6.9%	-15.5%
COc1ccccc1-c1nnc2n1N=C(c1ccc(O)c(O)c1)CS2	115.0	-12.2%	6.51µM*	?	3.0%	6.51µM*
Cc1ccc(-n2nc(C)c3c(C)cc(=O)n(CC(=O)NC(C)C)c32)cc1	·	-1.9%	0.4%	-2.9%	-3.0%	-12.8%
C[C@@H]1ON(C)[C@H]2C[C@H]3c4[nH]c5ccc(-c6ccc7c(c6)OCO7)cc5c4CCN3C[C@@H]12	-19.9	·	?	?	-42.8%	20.6µM*
O=C(NC1CCCCC1)c1n[nH]c2c1CCCCC2	-16.2	1.0%	?	16.0%	-48.6%	?
SMILES	IL-1B inflam inh	TDP1 block	DT40 TDP1 CPT	TGFb inhibitor	HepG2 viability	TDP1 cell noCPT
CC1(c2nnc(-c3ccccc3)o2)CC(c2ccc(Cl)cc2)=NO1 (centres undefined)	1.9	1.2%	-11.3%	-13.0%	-11.1%	-27.7%
N#Cc1ccccc1OCC(=O)Nc1ccc(S(=O)(=O)N2CCOCC2)cc1	-17.8	0.1%	-21.1%	-1.9%	-3.0%	?
COc1ccc(/C=C/C(=O)c2ccoc2)cc1	?	1.0%	?	?	-33.1%	?
Cc1ccc(S(=O)(=O)N2[C@@H](c3ccc(Cl)cc3)C(C(=O)O)=CC[C@H]2c2ccc(Cl)cc2)cc1	0.0	1.8%	?	?	-30.8%	?
Cc1nc2scc(-c3ccc(Cl)cc3)c2c(=O)n1N	0.0	1.2%	-28.3%	-12.8%	-7.9%	?
O=C(Cn1ncc(Cl)c(Cl)c1=O)NC1CCS(=O)(=O)C1 (centres undefined)	-5.9	·	23.1µM*	8.5%	4.0%	20.6µM*
C#CC[N+]1(CC#Cc2ccccc2)CCCCC1	11.0	1.2%	16.4µM*	?	-8.1%	16.4µM*
COC(=O)NC(/C(C(=O)OC)=C(\C)NCc1ccccc1)c1cccs1 (centres undefined)	·	2.6%[21 µM]	·	·	·	·
Cc1cc(C)cc(N2C(=O)N(Cc3cccc(F)c3)c3ccccc3S2(=O)=O)c1	·	2.5%	-27.5%	?	2.6%	?
CC1C(=O)N(Cc2cn(CCC3OCCO3)nn2)CCS(=O)(=O)N1Cc1ccc(-c2cccc(N(C)C)c2)cc1 (centres undefined)	-6.4	·	9.2µM*	10.1%	-20.7%	16.4µM*
CCCCOc1ccc(CC(=O)NOC)cc1	·	·	-3.0%	-7.7%	0.3%	-10.5%
CN1c2ccccc2-c2nc(SCC(=O)Nc3ccccc3)ncc2S1(=O)=O	·	0.9%	?	-39.0%	-27.0%	18.4µM*
Cc1ccc(Cn2cc(CCC(=O)NCc3ccccc3F)c3ccccc32)cc1	·	0.0%	-12.3%	-0.9%	-5.3%	-23.1%
Nc1c(-c2nc(-c3ccccc3)cs2)c2ccccn2c1C(=O)c1ccc2c(c1)OCO2	·	-5.1%	18.4µM*	6.8%	-10.7%	6.51µM*
C[C@@]12C=CC(=O)C=C1CC[C@H]1[C@H]3CC[C@](O)(C(=O)CO)[C@]3(C)CC(=O)[C@@H]12	·	5.7%[56.1 µM]	·	·	·	·
Cc1ccc(NC(=O)C2(C)CCN2C(=O)c2ccccc2CCc2ccccc2)cc1C (centres undefined)	-15.7	·	20.6µM*	1.7%	-23.1%	-94.7%
CC(=O)NC12CC3CC(C1)CC(C(=O)Oc1ccc(N(C)S(=O)(=O)c4cc(C)ccc4C)cc1)(C3)C2	-24.7	0.3%	?	1.6%	-9.6%	16.4µM*
